# Data as given in PubChem BioAssay AID1159580 (chemical genetic matrix, 2015).
# Out of some 5,500 compounds screened, about 2,000 (36%) were called active. Another 18% or so got no clear call; they are omitted. The list shows a part of the results. Unmarked numbers belong to inactive results. Rule as the data show it: active = normalized growth mostly below about 0.91 (no sharp cut-off); inconclusive = no clear call, values can overlap the other calls; inactive = mostly above about 0.92.
# Assay: chemical genetic growth profiling, strain panel (AID 1159580);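 also: tested at 20 µM; growth read once vehicle control cultures reached saturation at 30 °C; 1 = growth at the plate median or of vehicle wells; lower values mean less growth of the strain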
# Conditions: growth OD
# [1] = S. cerevisiae deletion strains, locus YDR150W, strain NUM1, stronger effect = lower value
# [2] = S. cerevisiae deletion strains, locus YMR263W, strain SAP30, stronger effect = lower value
# [3] = S. cerevisiae deletion strains, locus YMR307W, strain GAS1, stronger effect = lower value
# [4] = S. cerevisiae deletion strains, locus YNL322C, strain KRE1, stronger effect = lower value
# [5] = S. cerevisiae deletion strains, locus YAL013W, strain DEP1, stronger effect = lower value
# [6] = S. cerevisiae deletion strains, locus YBR229C, strain ROT2, stronger effect = lower value
# [7] = S. cerevisiae deletion strains, locus YCL061C, strain MRC1, stronger effect = lower value
# [8] = S. cerevisiae deletion strains, locus YDL101C, strain DUN1, stronger effect = lower value
# [9] = S. cerevisiae deletion strains, locus YEL061C, strain CIN8, stronger effect = lower value
# [10] = S. cerevisiae deletion strains, locus YGR078C, strain PAC10, stronger effect = lower value
# [11] = S. cerevisiae deletion strains, locus YHR030C, strain SLT2, stronger effect = lower value
# [12] = S. cerevisiae deletion strains, locus YHR087W, strain rtc3, stronger effect = lower value
# [13] = S. cerevisiae deletion strains, locus YJR043C, strain POL32, stronger effect = lower value
# [14] = S. cerevisiae deletion strains, locus YJR075W, strain HOC1, stronger effect = lower value
# [15] = S. cerevisiae deletion strains, locus YKL190W, strain CNB1, stronger effect = lower value
# [16] = S. cerevisiae deletion strains, locus YLR039C, strain RIC1, stronger effect = lower value
# [17] = S. cerevisiae deletion strains, locus YLR058C, strain SHM2 (second series), stronger effect = lower value
# [18] = S. cerevisiae deletion strains, locus YLR085C, strain ARP6, stronger effect = lower value
# [19] = S. cerevisiae deletion strains, locus YLR262C, strain YPT6, stronger effect = lower value
# [20] = S. cerevisiae deletion strains, locus YML094W, strain GIM5, stronger effect = lower value
# [21] = S. cerevisiae deletion strains, locus YMR219W, strain ESC1, stronger effect = lower value
# [22] = S. cerevisiae deletion strains, locus YNL153C, strain GIM3, stronger effect = lower value
# [23] = S. cerevisiae deletion strains, locus YNL298W, strain CLA4 (second series), stronger effect = lower value
# [24] = S. cerevisiae deletion strains, locus YNR030W, strain Alg12, stronger effect = lower value
# [25] = S. cerevisiae deletion strains, locus YOL006C, strain TOP1, stronger effect = lower value
# [26] = S. cerevisiae deletion strains, locus YPL055C, strain LGE1, stronger effect = lower value
# [27] = S. cerevisiae deletion strains, locus YPL241C, strain CIN2, stronger effect = lower value
# [28] = S. cerevisiae deletion strains, locus YPR135W, strain CTF4, stronger effect = lower value
# [29] = S. cerevisiae strains, strain wild type, stronger effect = lower value
# [30] = S. cerevisiae deletion strains, locus YGR229C, strain SMI1, stronger effect = lower value
compound,measurement,setting,value
CC(C)(C)c1cc(/C=C(\C#N)C(N)=S)cc(C(C)(C)C)c1O,normalized growth,"S. cerevisiae deletion strains, locus YAL040C, strain CLN3, stronger effect = lower value",0.912
same,normalized growth,"S. cerevisiae deletion strains, locus YCL061C, strain MRC1 (second series), stronger effect = lower value",1.01
same,normalized growth,[1],1
same,normalized growth,"S. cerevisiae deletion strains, locus YDR363W, strain ESC2, stronger effect = lower value",1.04
same,normalized growth,"S. cerevisiae deletion strains, locus YER002W, strain NOP16, stronger effect = lower value",0.997
same,normalized growth,[2],1.01
same,normalized growth,[3],1.01
same,normalized growth,"S. cerevisiae deletion strains, locus YNL175C, strain NOP13, stronger effect = lower value",1.02
same,normalized growth,"S. cerevisiae deletion strains, locus YNL197C, strain WHI3, stronger effect = lower value",0.913
same,normalized growth,"S. cerevisiae deletion strains, locus YNL224C, strain SQS1, stronger effect = lower value",0.929
same,normalized growth,[4],1.02
same,normalized growth,"S. cerevisiae deletion strains, locus YOR083W, strain WHI5 (second series), stronger effect = lower value",0.832 (active)
O=C1c2ccccc2C(=O)N1CNc1ccc(N2CCOCC2)cc1,normalized growth,[5],1
same,normalized growth,[6],1
same,normalized growth,[7],0.999
same,normalized growth,[8],1.01
same,normalized growth,[1],0.901
same,normalized growth,[9],0.986
same,normalized growth,[10],1
same,normalized growth,[11],0.976
same,normalized growth,[12],1.02
same,normalized growth,[13],1
same,normalized growth,[14],1.01
same,normalized growth,[15],0.994
same,normalized growth,[16],1.02
same,normalized growth,[17],0.997
same,normalized growth,[18],0.977
same,normalized growth,[19],1.01
same,normalized growth,[20],1.02
same,normalized growth,[21],1
same,normalized growth,[2],0.993
same,normalized growth,[3],1.01
same,normalized growth,[22],1.01
same,normalized growth,[23],1.02
same,normalized growth,[4],0.977
same,normalized growth,[24],0.994
same,normalized growth,[25],0.997
same,normalized growth,[26],0.861
same,normalized growth,[27],1.01
same,normalized growth,[28],1.09
same,normalized growth,[29],1.02
OC[C@H]1O[C@H](O[C@]2(CCl)O[C@H](CCl)[C@@H](O)[C@@H]2O)[C@H](O)[C@@H](O)[C@H]1Cl,normalized growth,[11],1.04
same,normalized growth,"S. cerevisiae deletion strains, locus YHR079C, strain IRE1, stronger effect = lower value",0.979
same,normalized growth,"S. cerevisiae deletion strains, locus YJL095W, strain BCK1, stronger effect = lower value",0.996
same,normalized growth,"S. cerevisiae deletion strains, locus YJR066W, strain TOR1, stronger effect = lower value",0.952
same,normalized growth,"S. cerevisiae deletion strains, locus YLR113W, strain HOG1, stronger effect = lower value",0.977
same,normalized growth,"S. cerevisiae deletion strains, locus YNL183C, strain NPR1, stronger effect = lower value",0.895
same,normalized growth,"S. cerevisiae deletion strains, locus YOR231W, strain MKK1, stronger effect = lower value",0.972
same,normalized growth,"S. cerevisiae deletion strains, locus YPL256C, strain CLN2, stronger effect = lower value",0.984
FC(F)(F)c1ccc(Cl)c(NC(=S)NN=C2CCCCCC2)c1,normalized growth,[5],0.989
same,normalized growth,[6],0.977
same,normalized growth,[7],1.01
same,normalized growth,[8],1.07
same,normalized growth,[1],1.04
same,normalized growth,[9],0.89 (active)
same,normalized growth,[10],0.996
same,normalized growth,[30],0.948
same,normalized growth,[11],0.924
same,normalized growth,[12],0.956
same,normalized growth,[13],1.03
same,normalized growth,[14],1.02
same,normalized growth,[15],0.891 (active)
same,normalized growth,[16],0.783 (active)
same,normalized growth,[17],0.99
same,normalized growth,[18],0.741 (active)
same,normalized growth,[19],0.883
same,normalized growth,[20],0.912
same,normalized growth,[21],0.984
same,normalized growth,[2],0.996
same,normalized growth,[22],1.02
same,normalized growth,[23],0.813 (active)
same,normalized growth,[4],0.989
same,normalized growth,[24],0.895
same,normalized growth,[25],0.61 (active)
same,normalized growth,[26],0.949
same,normalized growth,[27],0.969
same,normalized growth,[28],1
C=C1SC(Nc2cccc(C(F)(F)F)c2)=NC12CCCCC2,normalized growth,[5],0.999
same,normalized growth,[6],1.01
same,normalized growth,[8],1.01
same,normalized growth,"S. cerevisiae deletion strains, locus YDL134C, strain PPH21, stronger effect = lower value",1.03
same,normalized growth,[1],0.987
same,normalized growth,[9],1.01
same,normalized growth,[10],0.986
same,normalized growth,[30],0.999
same,normalized growth,[11],0.955
same,normalized growth,[12],0.99
same,normalized growth,[13],1.01
same,normalized growth,[14],0.995
same,normalized growth,[16],0.958
same,normalized growth,[17],0.987
same,normalized growth,[18],1.03
same,normalized growth,[19],0.971
same,normalized growth,[20],1.02
same,normalized growth,[21],0.999
same,normalized growth,[2],0.982
same,normalized growth,[3],0.937
same,normalized growth,[22],0.973
same,normalized growth,[23],0.985
same,normalized growth,[4],1.01
same,normalized growth,[24],1.01
same,normalized growth,[26],0.995
same,normalized growth,[27],1.01
same,normalized growth,[28],0.904
same,normalized growth,[29],1
